Records with an inconclusive call do not appear. A call without a number means that no potency is given here. Calls of active or inactive are those of the source. Calls follow the shape of the dose curve; as a rule, active = well fitted cell-killing curve with a large enough effect; inconclusive = small, poorly fitted or top-dose-only effect, or effect the other way; inactive = no such curve, though single readings can be large or run the other way.
Potency is read from the fitted curve at half-maximal effect.

A short description of the assay: qHTS of pediatric cancer cell lines to identify multiple opportunities for drug repurposing: Confirmatory screen for SJ-GBM2 cells (AID 1347116).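 Also: 48 hour compound exposure; nearly all actives have a fitted effect of over 60% in size.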 Conditions: SJ-GBM2 glioblastoma cells, viability; series mostly up to 45.9 µM. The text has this: Drug repurposing or repositioning has been offered as a strategy for drug development in oncology programs. This approach has special potential for childhood cancers and other rare or orphan diseases, where the expected return on new drug development has been a disincentive to pharmaceuticals.
In this project we exploit the poly-pharmacology of drugs to discover new indications via phenotypic screening of a panel of 19 well-characterized cell lines derived from solid tumors seen in children and adolescents. The goal is to identify approved drugs with previously unrecognized anticancer properties that has the potential to reveal new mechanisms and biological processes involved in carcinogenesis or drug resistance. We employed a titration-based paradigm (quantitative high-throughput screening or qHTS), where all compounds were tested at multiple concentrations for their effect on cell viability. Concentration-response curves (CRCs) were derived directly from the primary screen, and both potency and efficacy values were used to identify compounds with robust bioactivity profiles. We screened the NIH Chemical Genomics Center (NCGC) Pharmaceutical Collection (NPC) and Mechanism Interrogation Plate (MIPE) small molecule collections of approved and investigational compounds against these cell lines; and measured metabolically active cells after 48 hours of compound treatment as a proxy for cell viability.
Assay Submitter: Nathalia J. Martinez, National Center for Advancing Translational Sciences, National Institutes of Health, Rockville, MD, USA; email: natalia.martinez@nih.gov
[1] Shen, M et al. Quantitative high-throughput phenotypic screening of pediatric cancer cell lines identifies multiple opportunities for drug repurposing. Oncotarget 2017 Dec 19;9(4):4758-4772. PMID 29435139.
The cells were obtained from University of North Carolina (UNC), Pediatric Preclinical Testing Program (PPT), and Coriell Institute (CI).
qHTS cell viability assay:
Cells were assayed in growth media at a density of 500-1,000 cells/well. Five microliters of cells were dispensed into 1,536-well, white, solid-bottom, TC-treated plates (Greiner Bio One) using a multidrop dispenser and incubated at 37 degrees C, 5% CO2, under a humidified atmosphere for 5 hours. Twenty-three nanoliters of compounds and controls (neutral control DMSO or positive control bortezomib at final concentration of 2.3 µM) were subsequently transferred by Kalypsys pintool. For primary screens, the MIPE collection was tested at 11-point dilutions (final concentrations range from 0.78 nM to 46 µM) and the NPC collection at 8-point dilutions (final concentrations range from 0.59 nM to 46 µM). Compounds tested in follow-up screens were assayed at 11-point dilutions. Cells were incubated for 48 hours, followed by addition of 3 uL of CellTiter-Glo (Promega). After a 15 min incubation at room temperature, samples were analyzed for luminescence intensity using a ViewLux High-throughput CCD imager equipped with clear filters.
On the technique in general: Quantitative high-throughput screening tests each substance at several concentrations.
Take `CC(=O)[C@@]1(O)CC[C@H]2[C@@H]3C[C@H](C)C4=CC(=O)CC[C@]4(C)[C@H]3CC[C@@]21C`: the Potency was 1.17 µM (active). `CCCCC(=O)OCC(=O)[C@H]1[C@H](C)C[C@H]2[C@@H]3C[C@H](F)C4=CC(=O)C=C[C@]4(C)[C@@]3(F)[C@@H](O)C[C@@]21C`: the Potency was 20.8 µM (active). Then `CCC1=C[C@@H]2CN(C1)Cc1c([nH]c3ccccc13)[C@@](C(=O)OC)(c1cc3c(cc1OC)N(C)[C@H]1[C@@](O)(C(=O)OC)[C@H](OC(C)=O)[C@]4(CC)C=CCN5CC[C@]31[C@@H]54)C2`, with 0.0522 µM (active).

Turning to `Cc1cc(OCCOCC[N+](C)(C)Cc2ccccc2)ccc1C(C)(C)CC(C)(C)C`, the Potency is 14.7 µM (active).

In the case of `CO[C@@H]1[C@@H](OC)[C@H](C)[C@@](O)(CC(=O)O)O[C@H]1[C@H](C)[C@H]1O[C@@]2(CC[C@@](C)([C@H]3CC[C@@](C)([C@@H]4O[C@@H]([C@H]5O[C@](C)(O)[C@H](C)C[C@@H]5C)C[C@@H]4OC4C[C@H](OC)[C@@H](OC)[C@H](C)O4)O3)O2)C[C@H](O)[C@H]1C` (stereo partly specified), the Potency was 7.37 µM (active). `CC[C@@]1(O)C(=O)OCc2c1cc1n(c2=O)Cc2c-1nc1ccccc1c2/C=N/OC(C)(C)C`: the Potency was 0.0928 µM (active). Then `CCc1cc2cc(OC)c(OC)cc2c(Cc2ccccc2)n1`, with “inactive”; and `C[C@H]1C[C@H]2[C@@H]3CCC4=CC(=O)C=C[C@]4(C)[C@H]3C(=O)C[C@]2(C)[C@@]1(O)C(=O)CO`, with 4.65 µM (active); and `CC(C)(C)CC(=O)OCC(=O)[C@@]1(O)CC[C@H]2[C@@H]3CCC4=CC(=O)C=C[C@]4(C)[C@H]3[C@@H](O)C[C@@]21C`, with “inactive”. Then `CC(C)=CCC/C(C)=C/CC/C(C)=C/C(=O)OCC(=O)[C@@]1(O)CC[C@H]2[C@@H]3CCC4=CC(=O)C=C[C@]4(C)[C@H]3[C@@H](O)C[C@@]21C`, with “inactive”. Then `CCOC(=O)O[C@]1(C(=O)OCCl)CC[C@H]2[C@@H]3CCC4=CC(=O)C=C[C@]4(C)[C@H]3[C@@H](O)C[C@@]21C`, with “inactive”; and `CN(C)CCN(Cc1ccsc1)c1ccccn1`, with “inactive”; and `CCCCC(CC)CNC(=O)CC(C)OC(=O)CCC(=O)O` (stereo unspecified), with “inactive”.

Take `Cc1ccc(C(=O)Oc2ccc(C(O)CNC(C)(C)C)cc2OC(=O)c2ccc(C)cc2)cc1` (stereo unspecified): the Potency result was “inactive”. As for `C[C@]12CCC(=O)C=C1CC[C@@H]1[C@@H]2[C@@H](O)C[C@@]2(C)[C@H]1CC[C@]2(O)C(=O)COC(=O)CCC(=O)O`, the entry is “inactive”; as for `Nc1c2ccccc2nc2ccccc12`, 3.29 µM (active); as for `CCC1(c2cnc[nH]2)Cc2ccccc2C1`, “inactive”. As for `C[C@H]1C[C@@H]2[C@H]([C@@H](O)C[C@@]3(C)[C@H]2CC[C@]3(O)C(=O)CO)[C@@]2(C)C=CC(=O)C=C12`, the entry is “inactive”. As for `Nc1ccc2cc3ccc(N)cc3nc2c1`, the figure is 5.85 µM (active); as for `CCC(=O)O[C@]1(C(=O)COC)[C@@H](C)C[C@H]2[C@@H]3CCC4=CC(=O)C=C[C@]4(C)C3(F)[C@@H](O)C[C@@]21C` (stereo partly specified), “inactive”; as for `O=c1[nH]sc2cc(Cl)ccc12`, 20.8 µM (active).

Values taken from PubChem BioAssay (NCATS).
